Test results reported in PubChem BioAssay (EPA / NIEHS).
Several values for one entry are separate records, joined by “and”; a condition that tells them apart may be missing. Equal values may be shown once. Activity calls are given as the source filed them. How the source made its calls: active means hit-call score of the fitted dose curve at least 0.9, where 1 is the maximum; inactive means score below 0.9.

read-out: Interferon-gamma inducible Protein 10 (IP10), CXCL10 (gene 3627); assay: BSK_hDFCGF_IP10: BioMAP Diversity Plus: hDFCGF Assay for Interferon-gamma inducible Protein 10 (IP10) Biomarker Activity (AID 2283053); conditions: primary human foreskin fibroblasts; actives raise or lower the signal
Experimental: BSK_hDFCGF is a cell-based, multiplexed-readout assay that uses foreskin fibroblast, a human skin primary cell, with measurements taken at 24 hours after chemical dosing in a 96-well plate.BSK_hDFCGF_IP10 is an assay component measured in the BSK_hDFCGF assay. It measures IP-10 antibody related to regulation of gene expression using ELISA technology.Data from the assay component BSK_hDFCGF_IP10 was analyzed into 1 assay endpoint. This assay endpoint, BSK_hDFCGF_IP10, was analyzed with bidirectional fitting relative to DMSO as the negative control and baseline of activity. Using a type of binding reporter, gain or loss-of-signal activity can be used to understand changes in the signaling as they relate to the gene CXCL10. Furthermore, this assay endpoint can be referred to as a primary readout, because this assay has produced multiple assay endpoints where this one serves a signaling function. To generalize the intended target to other relatable targets, this assay endpoint is annotated to the cytokine intended target family, where the subfamily is chemotactic factor.
The levels of cell surface (or secreted, indicated by the prefix "s") biomarker endpoints were measured by ELISA. Overt cytotoxicity to cells in confluent adherent cultures (all systems other than the BT system) was assessed by measuring total protein levels using sulforhodamine B (SRB) staining in parallel cultures at the time of biomarker measurements, indicated as SRB endpoints. For proliferation assays for adherent cell types, individual cell types are cultured at sub-confluence and relative cell numbers quantified by SRB staining at time points optimized for each system (48 h: 3C and CASM3C systems; 72 h: BT and HDF3CGF systems; 96 h: SAg system). SRB was performed by staining cells with 0.1% SRB after fixation with 10% TCA and reading wells at 560 nm.Viability and proliferation of PBMC (T cells) was quantified by Alamar Blue reduction for the SAg and BT systems. For PBMC viability (referred to as PBMC Cytotoxicity within the assay endpoint names), cells were plated (75,000/well in a 96-well plate) and then chemical samples added for 1 h before addition of activators, SEB and TSST-1 (20 ng/mL final concentration each). Cells were incubated for 90 h. Then, Alamar Blue (20 uL/well) (Invitrogen, Cat DAL1100) was added for 6 h, and the plates were read with a fluorescence microplate reader at 546/580 nm (excitation/emission). For PBMC proliferation, cells were plated and activated as above but incubated for only 16 h prior to addition of Alamar Blue. Plates were read after 6 h.

SMILES | outcome | AC50
O=C(NCc1ncc(C(F)(F)F)cc1Cl)c1c(Cl)cccc1Cl | inactive | –
Oc1ccc(Cc2ccccc2O)cc1 | inactive | –
CN(CCO)S(=O)(=O)C(F)(F)C(F)(F)C(F)(F)C(F)(F)C(F)(F)C(F)(F)C(F)(F)C(F)(F)F | inactive | –
Clc1ccc(Nc2nnc(Cc3ccncc3)c3ccccc23)cc1 | inactive | –
COc1cccc(O)c1 | inactive | –
CCCCC=O | inactive | –
Oc1cc2ccccc2cc1O | inactive | –
OCC(F)(F)C(F)(F)C(F)(F)C(F)(F)C(F)(F)C(F)(F)C(F)(F)C(F)(F)C(F)(F)C(F)(F)C(F)(F)F | inactive | –
Cc1[nH]nc2c1N=C(c1ccccc1Cl)c1cc([N+](=O)[O-])ccc1N2 | inactive | –
CC1=NN(c2ccccc2)C(=O)C1 | inactive | –
NC(=NCCCCCCN=C(N)/N=C(\N)Nc1ccc(Cl)cc1)/N=C(\N)Nc1ccc(Cl)cc1 | – | 8.17 µM (active)
O=C1OC2(c3ccccc31)c1cc(I)c(O)c(I)c1Oc1c2cc(I)c(O)c1I | – | 16 µM (active)
C=CC(C)(CCC=C(C)C)OC(C)=O (stereo not given) | inactive | –
O=P(O)(O)CCC(F)(F)C(F)(F)C(F)(F)C(F)(F)C(F)(F)C(F)(F)C(F)(F)C(F)(F)F | inactive | –
O=C(CCCN1CCC(O)(c2ccc(Cl)cc2)CC1)c1ccc(F)cc1 | inactive | –
Cc1cccc2c1ccc1ccccc12 | inactive | –
O=C(O)CCC(F)(F)C(F)(F)C(F)(F)C(F)(F)C(F)(F)F | inactive | –
CN(Cc1cnc2nc(N)nc(N)c2n1)c1ccc(C(=O)N[C@@H](CCC(=O)O)C(=O)O)cc1 | inactive | –
CCCCCCCCCCCCOS(=O)(=O)O | – | 26.3 µM (active)
CCCCC(CC)C(=O)OCCOCCOCCOCCOC(=O)C(CC)CCCC (stereo not given) | inactive | –

SMILES | outcome | AC50
O=C(NO)c1ccccc1 | inactive | –
CCCCCCCCCCCCCCC | inactive | –
OCC(CO)(CBr)CBr | inactive | –
O=C1NS(=O)(=O)c2ccccc21 | inactive | –
Cc1ccc(N=Nc2c(O)ccc3ccccc23)c(C)c1 | – | 10 µM (active)
CN(C)CCOC(c1ccccc1)c1ccccc1 | – | 33.6 µM (active)
N=C(N)c1ccc(OCCCCCOc2ccc(C(=N)N)cc2)cc1 | – | 17.5 µM (active)
CCCCCCCCCCCCCCCCCC[N+](C)(C)Cc1ccccc1 | – | 0.795 µM (active)
O=C(O)CCC(F)(F)C(F)(F)C(F)(F)C(F)(F)C(F)(F)C(F)(F)F | inactive | –
O=C(O)C(F)(F)OC(F)(F)C(F)(F)OC(F)(F)C(F)(F)OC(F)(F)C(F)(F)C(F)(F)C(F)(F)F | – | 10.1 µM (active) and 9.36 µM (active)
O=C1c2ccc(O)c(O)c2C(=O)c2c(O)ccc(O)c21 | inactive | –
CCOC(=O)CN[C@@H](C(=O)N1CC[C@H]1C(=O)NCc1ccc(/C(N)=N/O)cc1)C1CCCCC1 | inactive | –
OCCN1CN(CCO)CN(CCO)C1 | – | 20 µM (active)
CC(=O)Nc1ccc(O)cc1 | inactive | –
CCCCCCCCCCCC | – | 8.64 µM (active) and 6.71 µM (active)
Oc1c(Cl)cc(Cl)cc1Sc1cc(Cl)cc(Cl)c1O | – | 1.66 µM (active) and 1.94 µM (active)
O=P(O)(O)CCC(F)(F)C(F)(F)C(F)(F)C(F)(F)C(F)(F)C(F)(F)F | inactive | –
CC(C)(C)c1ccc(O)c(O)c1 | – | 32.3 µM (active)
CCC(C)c1ccccc1O (stereo not given) | inactive | –
O=C(c1ccccc1)c1ccccc1 | inactive | –
